Results filed as inconclusive are left out. The source made the active and inactive calls. Calls follow the shape of the dose curve; as a rule, active = well fitted inhibition curve with a large enough effect; inconclusive = small, poorly fitted or top-dose-only effect; inactive = flat fitted curve, though single readings scatter.

Common to all, as to assay: qHTS profiling for inhibitors of Plasmodium falciparum proliferation (AID 504749); also: nearly all actives have a fitted effect of over 60% in size
Details in all cases: P. falciparum in erythrocytes, SYBR Green DNA, 72 h; series mostly up to 28.7 µM

For assay [1], the system named is CP192. The gist of the method: (§1)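 P. falciparum-infected erythrocytes (0.3% parasitemia, 2.5% hematocrit final) were exposed to compounds for 72 h at 37 C in 5% CO2, then lysed with SYBR Green buffer overnight at room temperature; parasite DNA fluorescence was normalized to artemisinin and DMSO controls.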
Assay [2] concerns CP194. A digest of the protocol:
as §1

The test system of assay [3] is CP201. A digest of the protocol:
as §1

The subject of assay [4] is CP203. A digest of the protocol: as §1
Assay [5] deals with CP211. A digest of the protocol: as §1
For assay [6], the system named is CP215. A digest of the protocol:
as §1

For assay [7], the system named is CP217. A digest of the protocol:
as §1

Assay [8] deals with CP237. A digest of the protocol:
as §1

Assay [9] concerns CP238. The gist of the method:
as §1

For assay [10], the system named is CP247. The gist of the method: as §1
Potency is read from the fitted curve at half-maximal effect.

In the case of `C[C@H]1CC[C@@H]2[C@@H](C)[C@H]3[C@H](C[C@H]4[C@@H]5CC=C6CC(O[C@@H]7O[C@H](CO)[C@H](O)[C@H](O[C@@H]8O[C@H](CO)[C@@H](O)[C@H](O)[C@H]8O)[C@H]7O[C@H]7O[C@@H](C)[C@H](O)[C@@H](O)[C@H]7O)CC[C@]6(C)[C@H]5CC[C@]34C)N2C1` (some centres undefined), the Potency result in assay [1], in assay [2], in [3], in assay [4], in assay [5] and in [6] was “inactive” each time. The Potency result in assay [7], in assay [8], in assay [9] and in assay [10] was “inactive” throughout.
Regarding `CC(=O)OO`, the Potency result in assay [1], in [2], in [3], in assay [4], in [5] and in assay [6] was “inactive” in each case. Further, the Potency entry in assay [7], in [8], in assay [9] and in assay [10] was “inactive” each time.
`Clc1ccc(C2(Cn3cncn3)OCCO2)c(Cl)c1`: the Potency result in assay [1], in [2], in assay [3], in assay [4], in [5] and in assay [6] was “inactive” in each case. In addition, the Potency result in assay [7], in [8], in [9] and in assay [10] was “inactive” in each case.
Regarding `CN1c2ccccc2C(NCCCCCCC(=O)O)c2ccc(Cl)cc2S1(=O)=O` (centres undefined), the Potency result in [1], in assay [2], in assay [3], in [4], in [5] and in assay [6] was “inactive” in each case. Further, the Potency result in assay [7], in assay [8], in assay [9] and in assay [10] was “inactive” in each case.
On to `O=C1CC[C@@]2(O)C3Cc4ccc(O)c5c4C2(CCN3CC2CC2)[C@H]1O5` (some centres undefined), for which the Potency entry in [1], in assay [2], in assay [3], in [4], in [5] and in [6] was “inactive” throughout. Further, the Potency result in assay [7], in [8], in assay [9] and in [10] was “inactive” throughout.
In the case of `CCC(N)Cc1c[nH]c2ccccc12` (centres undefined), the Potency result in [1], in [2], in assay [3], in [4], in [5] and in assay [6] was “inactive” each time. The Potency entry in assay [7], in assay [8], in [9] and in assay [10] was “inactive” in each case.
Regarding `COCC(C)N(C(=O)CCl)c1c(C)csc1C` (centres undefined), the Potency entry in assay [1], in assay [2], in assay [3], in assay [4], in assay [5] and in assay [6] was “inactive” in each case. The Potency entry in [7], in assay [8], in [9] and in assay [10] was “inactive” each time.
Turning to `COC([CH2][Hg])CNC(=O)c1ccccc1OCC(=O)O` (centres undefined), the Potency entry in [1], in assay [2], in [3], in [4], in assay [5] and in assay [6] was “inactive” in each case. Also, the Potency entry in assay [7], in [8], in assay [9] and in assay [10] was “inactive” in each case.
On to `CNC(C)C(O)c1ccc(O)cc1` (centres undefined), for which the Potency result in assay [1], in assay [2], in [3], in assay [4], in assay [5] and in assay [6] was “inactive” in each case. Also, the Potency entry in [7], in [8], in assay [9] and in assay [10] was “inactive” throughout.
On to `CC(=O)OC1CN2CCC1CC2` (centres undefined), for which the Potency entry in [1], in assay [2], in assay [3], in assay [4], in assay [5] and in [6] was “inactive” throughout. Besides, the Potency result in assay [7], in assay [8], in assay [9] and in [10] was “inactive” in each case.
Consider `CCC1(C)CC(=O)NC(=O)C1`, for which the Potency entry in assay [1], in assay [2], in assay [3], in assay [4], in assay [5] and in assay [6] was “inactive” in each case. Moreover, the Potency result in assay [7], in assay [8], in assay [9] and in assay [10] was “inactive” each time.
As for `c1ccc2sc(SNC3CCCCC3)nc2c1`, the Potency entry in assay [1], in assay [2], in assay [3], in assay [4], in [5] and in [6] was “inactive” throughout. For the same molecule, the Potency result in assay [7], in [8], in [9] and in assay [10] was “inactive” each time.
As to `ClCC1CO1` (centres undefined), the Potency entry in [1], in [2], in [3], in assay [4], in assay [5] and in [6] was “inactive” each time. Further, the Potency result in [7], in assay [8], in assay [9] and in assay [10] was “inactive” each time.
`O=C1C2CC=CCC2C(=O)N1SC(Cl)(Cl)Cl` (centres undefined): the Potency result in [1], in [2], in [3], in assay [4], in [5] and in assay [6] was “inactive” throughout. In addition, the Potency result in [7], in [8], in [9] and in assay [10] was “inactive” in each case.
On to `c1ccc2cc(CC3=NCCN3)ccc2c1`, for which the Potency entry in [1], in [2], in assay [3], in assay [4], in assay [5] and in assay [6] was “inactive” each time. Moreover, the Potency entry in assay [7], in assay [8], in assay [9] and in assay [10] was “inactive” in each case.
Consider `[O]=[Cr](=[O])([OH])[O][Cr](=[O])(=[O])[OH]`, for which the Potency result in [1], in assay [2], in assay [3], in assay [4], in [5] and in [6] was “inactive” in each case. Besides, the Potency entry in [7], in assay [9] and in assay [10] was “inactive” in each case. Moreover, in assay [8], the Potency is 11.2 µM (active).
For `O=Cc1ccco1`, the Potency result in assay [1], in [2], in [3], in assay [4], in assay [5] and in assay [6] was “inactive” each time. Also, the Potency result in [7], in [8], in assay [9] and in assay [10] was “inactive” throughout.
For `O[C@H]1[C@H]2[C@H](O)CCCN2C[C@H]1O`, the Potency result in [1], in assay [2], in [3], in [4], in assay [5] and in assay [6] was “inactive” throughout. The Potency result in [7], in [8], in assay [9] and in assay [10] was “inactive” throughout.
`O=C(O)C(Cl)(Cl)Cl`: the Potency result in [1], in assay [2], in [3], in assay [4], in assay [5] and in assay [6] was “inactive” in each case. The Potency entry in assay [7], in [8], in [9] and in assay [10] was “inactive” throughout.
Turning to `CC(Cc1ccccc1)NC=O` (centres undefined), the Potency result in assay [1], in assay [2], in assay [3], in [4], in assay [5] and in assay [6] was “inactive” throughout. Further, the Potency result in [7], in [8], in assay [9] and in assay [10] was “inactive” throughout.
Take `CC1CCC(C(C)C)C(OC(=O)c2ccccc2N)C1` (centres undefined): the Potency result in assay [1], in [2], in assay [3], in assay [4], in assay [5] and in assay [6] was “inactive” in each case. For the same molecule, the Potency result in [7], in assay [9] and in assay [10] was “inactive” each time.
`CCOC(=O)c1ccccc1C(=O)OCC`: the Potency result in assay [1], in assay [2], in [3], in assay [4], in assay [5] and in assay [6] was “inactive” in each case. Further, the Potency entry in [7], in assay [8], in assay [9] and in assay [10] was “inactive” each time.
In the case of `CCCCNCC(O)c1ccc(O)cc1` (centres undefined), the Potency result in assay [1], in [2], in assay [3], in assay [4], in assay [5] and in assay [6] was “inactive” throughout. The Potency result in assay [7], in [8], in [9] and in assay [10] was “inactive” each time.

Values taken from PubChem BioAssay (NCATS).
